Measured values reported in PubChem BioAssay (Tox21).
Where “and” joins values, the source holds several entries; their conditions need not be identical. Equal values may be shown once. Records with an inconclusive call do not appear. A call without a number means that no potency is given here. Some structures have more than one record in an assay (separate samples or runs), and their calls can disagree. Calls of active or inactive are those of the source. Unless noted, calls follow the shape of the dose curve; as a rule, active = well fitted curve in the direction sought with a large enough effect in the repeat runs; inconclusive = weak or mixed curves; inactive = no such curve, though single readings can be large; an effect the other way counts as inactive or inconclusive.

Assays:
[1] = qHTS assay for small molecule agonists of the p53 signaling pathway (AID 651631; calls by dose curve; also: nearly all actives have a fitted effect of over 15% in size; also: potency is read from the fitted curve at half-maximal effect)
Method in brief: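 Beta-lactamase reporter activity under p53 response elements was quantified in HCT-116 cells by FRET fluorescence, following 16 h incubation with test compounds at 37 °C and 2 h substrate development at room temperature.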

[2] = qHTS assay for small molecules that induce genotoxicity in human embryonic kidney cells expressing luciferase-tagged ATAD5 (AID 651632); also: nearly all actives have a fitted effect of over 15% in size; also: potency is read from the fitted curve at half-maximal effect
Method in brief: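 Cells were seeded at 2,000 per well, dosed with compound, and incubated 16 hr at 37C in 5% CO2. Luciferase activity was then quantified after a 30 min room-temperature incubation with Amplite.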

[3] = qHTS assay for small molecule agonists of the p53 signaling pathway - cell viability (AID 651633; calls by dose curve; also: nearly all actives have a fitted effect of over 30% in size; also: potency is read from the fitted curve at half-maximal effect)
Method in brief: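 p53RE-bla cells, seeded at 4,000 per well and rested 5 h at 37 C/5% CO2, received compounds in DMSO for 16 h at 37 C. CellTiter-Glo was then added, and luminescence was read after 30 min at room temperature to gauge cytotoxicity.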

[4] = qHTS assay for small molecules that induce genotoxicity in human embryonic kidney cells expressing luciferase-tagged ATAD5 - cell viability (AID 651634; calls by dose curve; also: nearly all actives have a fitted effect of over 25% in size; also: potency is read from the fitted curve at half-maximal effect)
Method in brief: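 Cells (HEK293T, luciferase-tagged ATAD5) are seeded at 2,000 per well, dosed with compound or DMSO vehicle, and incubated 15.5 hr at 37C and 5% CO2. CellTiter-Fluor is added for 30 min before fluorescence is measured.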

[5] = qHTS assay for small molecule disruptors of the mitochondrial membrane potential - cell viability (AID 720634; calls by dose curve;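 also: human HepG2 liver cancer cells; series mostly up to about 83 µM; nearly all actives have a fitted effect of over 20% in size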)
Method in brief: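 Cytotoxicity was measured by ATP quantitation in HepG2 wells that had first been treated with compound for 1 hr and stained with m-MPI dye; CellTiter-Glo incubation was 30 min at room temperature.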

[6] = qHTS assay for small molecule disruptors of the mitochondrial membrane potential (AID 720635); also: potency is read from the fitted curve at half-maximal effect
Method in brief: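 HepG2 cells (2,000/well) attached overnight at 37C, then took compound for 1 hr at 37C, 5% CO2. Mito-MPS dye was added for 30 min; fluorescence was read at 490/535 nm (monomers) and 540/590 nm (aggregates).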

[7] = qHTS assay to test for compound auto fluorescence at 590 nm (red) in HepG2 cells (AID 720674)
Method in brief: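 Compound auto-fluorescence is scored relative to Rose Bengal sodium, measured at 540/590 nm in live HepG2 cultures after 1 hr compound contact (37 C, 5% CO2).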

[8] = qHTS assay to test for compound auto fluorescence at 535 nm (green) in HepG2 cells (AID 720675)
[9] = qHTS assay to test for compound auto fluorescence at 590 nm (red) in HEK293 cells (AID 720679)
Method in brief: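 Each well held 2,000 HEK293 cells in medium containing 10% dialyzed FBS. Following 4-5 hr attachment at 37C, 23 nL test compound or DMSO was added; plates sat overnight, and red fluorescence (540/590nm) was recorded.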

[10] = qHTS assay to test for compound auto fluorescence at 460 nm (blue) in HEK293 cells (AID 720678)
Method in brief: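 Cells were seeded and left to adhere for 4-5 hr at 37C. Compounds were then pin-transferred. After an overnight incubation at 37C under 5% CO2, intrinsic fluorescence at 405/460 nm was measured and referenced to triamterene.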

Structure (SMILES) | Potency [1] | Potency [2] | Potency [3] | Potency [4] | Potency [5] | Potency [6] | outcome [7] | Potency [8] | outcome [9] | Potency [10]
C[C@@H]1O[C@@H](OC[C@H]2O[C@@H](Oc3c(-c4ccc(OCCO)c(OCCO)c4)oc4cc(OCCO)cc(O)c4c3=O)[C@H](O)[C@@H](O)[C@@H]2O)[C@H](O)[C@H](O)[C@H]1O | inactive | inactive | inactive | inactive | inactive | inactive | inactive | inactive | inactive | –
Cc1cc(CC(C)CC(C)(C)C)n(O)c(=O)c1 (stereo not given) (tested in a mixture with another compound) | 9.44 µM (active) | 13.3 µM (active) | 29.8 µM (active) | – | inactive | 3.35 µM (active) | inactive | inactive | inactive | inactive
O=C1OC(=O)c2cc(-c3ccc4c(c3)C(=O)OC4=O)ccc21 | inactive | inactive | inactive | inactive | inactive | – | inactive | inactive | inactive | inactive
O=C1c2c(O)cccc2[C@H]([C@@H]2O[C@H](CO)[C@@H](O)[C@H](O)[C@H]2O)c2cc(CO)cc(O)c21 | inactive | inactive | inactive | inactive | inactive | inactive | inactive | inactive | inactive | inactive
CC/C(=C(/CC)c1ccc(OP(=O)(O)O)cc1)c1ccc(OP(=O)(O)O)cc1 | inactive | inactive | inactive | inactive | inactive | inactive | inactive | inactive | inactive | inactive
CN(C)CCc1c[nH]c2ccc(Cn3cncn3)cc12 | inactive | inactive | inactive | – | inactive | inactive | inactive | inactive | inactive | inactive
CC(C)(C)C(=O)OCC(=O)[C@H]1CC[C@H]2[C@@H]3CCC4=CC(=O)CC[C@]4(C)[C@H]3CC[C@]12C | inactive | inactive | inactive | – | inactive | inactive | inactive | inactive | inactive | inactive
Cc1cc(-c2ccc(N=Nc3ccc4c(S(=O)(=O)O)cc(S(=O)(=O)O)c(N)c4c3O)c(C)c2)ccc1N=Nc1ccc2c(S(=O)(=O)O)cc(S(=O)(=O)O)c(N)c2c1O | inactive | inactive | inactive | 13.3 µM (active) | inactive | – | inactive | inactive | inactive | inactive
CCCC(=O)c1cc(O)c(O)cc1O | 68.6 µM (active) | inactive | inactive | 30.6 µM (active) | – | 5.45 µM (active) | inactive | inactive | inactive | inactive
C=CC1=C(C(=O)O)N2C(=O)[C@@H](NC(=O)/C(=N\O)c3csc(N)n3)[C@H]2SC1 (stereo in doubt) | inactive | inactive | inactive | – | inactive | inactive | inactive | inactive | inactive | inactive
CC1(C)S[C@@H]2[C@H](NC(=O)[C@H](N)c3ccc(O)cc3)C(=O)N2[C@H]1C(=O)O | inactive | inactive | inactive | inactive | inactive | inactive | inactive | inactive | inactive | –
C[N+]1(CCCCC[N+]2(C)CCCC2)CCCC1 | inactive | inactive | inactive | – | inactive | inactive | inactive | inactive | inactive | inactive
NC(=O)c1cc[n+](CC2=C(C(=O)O)N3C(=O)[C@@H](NC(=O)C(c4ccccc4)S(=O)(=O)[O-])[C@H]3SC2)cc1 (stereo not given in full) | inactive | inactive | inactive | – | inactive | inactive | inactive | inactive | inactive | inactive
C/C=C/C1=C(C(=O)O)N2C(=O)[C@@H](NC(=O)[C@H](N)c3ccc(O)cc3)[C@H]2SC1 | inactive | inactive | inactive | inactive | inactive | inactive | inactive | inactive | inactive | –
CCN(CC)C(=O)[C@]1(c2ccccc2)C[C@@H]1CN | inactive | inactive | inactive | – | inactive | inactive | inactive | inactive | inactive | inactive
CCCOC(=O)c1ccccc1O | inactive | inactive | inactive | – | inactive | inactive | inactive | inactive | inactive | inactive
COc1cc2c(cc1O)CCN[C@]21CS[C@@H]2c3c(OC(C)=O)c(C)c4c(c3[C@H](COC1=O)N1[C@@H]2[C@H]2c3c(cc(C)c(OC)c3O)C[C@@H]([C@@H]1O)N2C)OCO4 | 8.4 nM (active) and 12.2 nM (active) | inactive and 243 nM (active) | inactive | 0.0422 µM (active) | inactive | – | inactive | inactive | inactive | inactive
CC12CCC(C[N+](C)(CCC[N+](C)(C)C)C1)C2(C)C (stereo not given) | inactive | inactive | inactive | – | inactive | inactive | inactive | inactive | inactive | inactive
Cc1cc(=O)c(C(=O)N[C@@H](C(=O)N[C@@H]2C(=O)N3C(C(=O)O)=C(CSc4nnnn4C)CS[C@H]23)c2ccc(O)cc2)c[nH]1 | inactive | inactive | inactive | inactive | inactive | – | inactive | inactive | inactive | inactive
O=C(N[C@H](CO)[C@H](O)c1ccc([N+](=O)[O-])cc1)C(Cl)Cl | inactive | inactive | inactive | inactive | inactive | – | inactive | inactive | inactive | inactive
O=C(O)CCCC/C=C(\c1ccccc1)c1cccnc1 | inactive | inactive | inactive | – | inactive | inactive | inactive | inactive | inactive | inactive
CN1[C@@H](CC(=O)c2ccccc2)CCC[C@H]1C[C@H](O)c1ccccc1 | inactive | inactive | inactive | inactive | inactive | – | inactive | inactive | inactive | inactive
